{"source": "PubChem BioAssay AID1650", "about": "(Southern Research Specialized Biocontainment Screening …, 2009)", "note": "Entries with a potency or affinity are not part of this list. Unmarked numbers belong to inactive results. The rule behind the calls is not given here.", "data": [{"test": "host cell cytotoxicity of antiviral hits, dose response, cytotoxicity control for West Nile virus antiviral project, secondary assay (AID 1650)", "conditions": "Mammalian host cell viability, cytotoxicity counter-screen; series mostly up to 10 µM; viability: at the top concentration", "values": [{"smiles": "Cc1cccc(CN2CCC(CNC(=O)CSc3cc(=O)n(C)c4cc(Cl)ccc34)CC2)c1", "viability": "78.6%"}, {"smiles": "CC[C@H]1CC2CN3CCc4c([nH]c5c([C@H]6C[C@H]7[C@H](CC)CN(C)[C@@H](Cc8c6[nH]c6ccccc86)[C@H]7C(=O)OC)c(OC)ccc45)C(C(=O)OC)(C2)C13", "viability": "71.3%"}, {"smiles": "O=C(Nc1cccc(-c2cccc(Cl)c2)c1)C1CCN(CC2CCOC2)CC1", "note": "(stereo not given)", "viability": "77.2%"}, {"smiles": "CC(=O)OCC1O[C@@H](O[C@@H]2C[C@H]3C(C)(C)[C@H](OC(C)=O)CC[C@]3(C)[C@H]3CC[C@]45C[C@]4(CC[C@H]5[C@@H](C)C[C@@H](O)[C@H](O)C(C)(C)O)[C@@]32C)[C@H](O)[C@@H](O)[C@@H]1O", "note": "(stereo not given in full)", "viability": "93.6%"}, {"smiles": "CN(C)CCN(C)Cc1ccccc1Sc1cccc2ccccc12", "viability": "78.4%"}, {"smiles": "Cc1ccccc1CN(CC(=O)Nc1cccc([N+](=O)[O-])c1)S(=O)(=O)c1ccc(Cl)cc1", "viability": "80.2%"}, {"smiles": "Cc1cccc2cc(CN(CCCN(C)C)C(=S)NCCc3ccccc3)c(=O)[nH]c12", "viability": "75.7% [at 20 µM]"}, {"smiles": "O=C(Nc1ccc2nc3n(c(=O)c2c1)CCCC3)c1cc([N+](=O)[O-])ccc1F", "viability": "78.6% [at 20 µM]"}, {"smiles": "CC(C)n1cc(CN2CCCC(C(=O)Nc3cccc(-c4cc5ccccc5[nH]4)c3)C2)cn1", "note": "(stereo not given)", "viability": "85.8%"}, {"smiles": "Cc1coc(NC(=O)CSc2nc(-c3ccncc3)cc(C(F)(F)F)c2C#N)n1", "viability": "82.6%"}, {"smiles": "CCOc1ccc2nc(N3CCCC(C(=O)NCCCN4C(C)CCCC4C)C3)sc2c1", "note": "(stereo not given)", "viability": "86.3% [at 20 µM]"}, {"smiles": "CCN(CC)CCCNC(=S)N1CCN(c2nc(-c3ccccc3)cs2)CC1", "viability": "86.9%"}, {"smiles": "O=C(CSc1nc2ccccc2c(=O)n1-c1ccc(F)cc1F)Nc1ccc2c(c1)CCC2", "viability": "71.6% [at 20 µM]"}, {"smiles": "CN(C)Cc1c(C(=O)N/N=C/c2cccc(OCc3c(F)cccc3Cl)c2)nnn1-c1nonc1N", "viability": "84.5% [at 20 µM]"}, {"smiles": "O=C(NCCC1=CCCCC1)c1coc(=O)c(Br)c1", "viability": "92%"}, {"smiles": "CN(C)CCCN(C(=O)c1ccc(S(=O)(=O)N2CCCc3ccccc32)cc1)c1nc2ccc(F)cc2s1", "viability": "84.6% [at 20 µM]"}, {"smiles": "N#Cc1ncc(-c2ccc3c(c2)OCCOCCOCCOCCOCCO3)nc1C#N", "viability": "86.6%"}, {"smiles": "CC(NC(=O)/C=C/c1cnc2ccccc2n1)C12CC3CC(CC(C3)C1)C2", "note": "(stereo not given)", "viability": "78.4%"}, {"smiles": "Cc1cc(N2CCCC2)nc2ccc(NC(=S)NCCCN3CCC(C)CC3)cc12", "viability": "79.8% [at 20 µM]"}, {"smiles": "CCN(CC)CCNC(=O)c1sc2ncn(CC(=O)Nc3ccc(C)c(Cl)c3)c(=O)c2c1C", "viability": "75.4% [at 20 µM]"}, {"smiles": "Cc1ccc2[nH]c(=O)c(CN(CCCN(C)C)C(=O)Nc3ccc(Cl)cc3)cc2c1", "viability": "74.7%"}, {"smiles": "CCOc1ccc(C(=O)CCC(=O)O)cc1", "viability": "87.4%"}, {"smiles": "NS(=O)(=O)c1ccc(NC(=O)c2cc(-c3cc(Cl)ccc3O)n[nH]2)cc1", "viability": "102%"}, {"smiles": "CN(C)CCCNC(=S)N1CCN(c2nc(-c3ccccc3)cs2)CC1", "viability": "81.2%"}, {"smiles": "COc1cc(C(=O)N/C(=C/c2ccc(F)cc2)C(=O)NC(C(=O)O)c2ccccc2)cc(OC)c1OC", "note": "(stereo not given)", "viability": "93.4%"}, {"smiles": "Cc1ccc(-n2c(O)c(C=Nc3ccc4c(c3)OCO4)c3ccccc3c2=O)cc1C", "viability": "79.1% [at 20 µM]"}, {"smiles": "O=C(CCCN1C(=O)/C(=C\\c2ccccc2)SC1=S)Nc1ccc(O)cc1", "viability": "72.3% [at 20 µM]"}, {"smiles": "CCN(CC)CCCNc1oc(-c2cccc(Cl)c2)nc1C#N", "viability": "78% [at 20 µM]"}, {"smiles": "CCOC(=O)c1c(CC(C)C)csc1/N=C/C1=C(O)CCCC1=O", "viability": "92% [at 20 µM]"}, {"smiles": "COc1cc(CNC(C)(C)CO)cc(Br)c1OCc1ccc(Cl)cc1", "viability": "81.2%"}, {"smiles": "Cc1ccc2oc(=O)c3cc(C(=O)NCCCN4CC(C)CC(C)C4)sc3c2c1", "note": "(stereo not given)", "viability": "71.7% [at 20 µM]"}, {"smiles": "Cn1c(N)c(C(=O)CSc2nc3ccccc3c(=O)n2CCCN2CCOCC2)c(=O)n(C)c1=O", "viability": "87.8%"}, {"smiles": "O=C(Nc1ccc(F)cc1)c1nc[nH]c1C(=O)Nc1ccccc1[N+](=O)[O-]", "viability": "102% [at 20 µM]"}, {"smiles": "CCCCCCCCCc1nc2sc3c(c2c(=O)n1NC(=O)c1ccc([N+](=O)[O-])cc1)CC(C)(C)OC3", "viability": "93.4% [at 20 µM]"}, {"smiles": "Cc1ccc(-c2nc3ccccc3s2)cc1NC(=S)NC(=O)c1cccc2ccccc12", "viability": "88.9%"}, {"smiles": "CCN1CCN(CCCNC(=O)C2CCCN(c3nc4c(C)cc(C)cc4s3)C2)CC1", "note": "(stereo not given)", "viability": "86.5%"}, {"smiles": "CN1CCN(CCNC(=O)c2ccc3nc(-c4ccc(F)cc4)c(-c4ccc(F)cc4)nc3c2)CC1", "viability": "86.1%"}, {"smiles": "CCc1ccc2nc(N(CCCN(C)C)C(=O)c3ccc(S(=O)(=O)N4CCCc5ccccc54)cc3)sc2c1", "viability": "82.3%"}, {"smiles": "COc1ccc(CCNC(=O)c2cc3c(=O)n4cccc(C)c4nc3n(CCCN3CCOCC3)c2=N)cc1", "viability": "79.9%"}, {"smiles": "Cc1ccc(-n2c(SCC(=O)Nc3ccc(N4CCOCC4)cc3)nc3ccccc3c2=O)cc1", "viability": "85.4%"}]}]}
